# Assay results: PubChem BioAssay AID540327 (National Center for Advancing Translational Sciences (NCATS), 2011)
# The list shows a part of the results. Results filed as inconclusive are left out. Calls of active or inactive are those of the source. Calls follow the shape of the dose curve; as a rule, active = well fitted inhibition curve with a large enough effect; inconclusive = small, poorly fitted or top-dose-only effect; inactive = flat fitted curve, though single readings scatter.
# Biological target: Ubiquitin carboxyl-terminal hydrolase 1 (Homo sapiens) (UniProt O94782)
# Experiment: Inhibitors of USP1/UAF1: Hit Validation in Primary Assay
# Conditions: Ub-Rhodamine cleavage, fluorescence kinetic read
# From the text: Deubiquitinating enzymes (DUBs) are a class of enzymes that can cleave isopeptide bond formed between the C-terminal carboxylate of ubiquitin and a lysine side-chain amino group on the target protein. Among them, ubiquitin specific proteases (USPs) constitute the largest DUB family. Human USPs are emerging as promising targets for pharmacological intervention because of their connection to a number of human diseases, including prostate, colon and breast cancer (1, 2), pediatric acute lymphoblastic leukemia (3), and familial cylindromatosis (4). The advantage of inhibiting USPs lies in the potential specificity of therapeutic intervention that can lead to better efficacy and reduce nonspecific side effects. […] This miniaturized assay has a fluorescent read-out and is used to screen the NIH Molecular Libraries Small Molecule Repository (MLSMR) in order to identify a small molecule that inhibits USP1. […]
# 3 microliters of reagents (buffer in columns 3 and 4 as negative control and 1nM USP1/UAF1 complex in columns 1, 2, and 5-48) are dispensed into Greiner black solid bottom 1536-well assay plates. […] The plates are immediately centrifuged at 1000 rpm for 15 seconds, and subsequently transferred to a ViewLux high-throughput CCD imager (PerkinElmer) wherein kinetic measurements of fluorescence are acquired using 480 nm excitation/540 nm emission filter set (6 reads every 60 seconds, see Table 1). […]
# Ubiquitin carboxyl-terminal hydrolase 1 (Homo sapiens), sequence (O94782 whole entry, looked up): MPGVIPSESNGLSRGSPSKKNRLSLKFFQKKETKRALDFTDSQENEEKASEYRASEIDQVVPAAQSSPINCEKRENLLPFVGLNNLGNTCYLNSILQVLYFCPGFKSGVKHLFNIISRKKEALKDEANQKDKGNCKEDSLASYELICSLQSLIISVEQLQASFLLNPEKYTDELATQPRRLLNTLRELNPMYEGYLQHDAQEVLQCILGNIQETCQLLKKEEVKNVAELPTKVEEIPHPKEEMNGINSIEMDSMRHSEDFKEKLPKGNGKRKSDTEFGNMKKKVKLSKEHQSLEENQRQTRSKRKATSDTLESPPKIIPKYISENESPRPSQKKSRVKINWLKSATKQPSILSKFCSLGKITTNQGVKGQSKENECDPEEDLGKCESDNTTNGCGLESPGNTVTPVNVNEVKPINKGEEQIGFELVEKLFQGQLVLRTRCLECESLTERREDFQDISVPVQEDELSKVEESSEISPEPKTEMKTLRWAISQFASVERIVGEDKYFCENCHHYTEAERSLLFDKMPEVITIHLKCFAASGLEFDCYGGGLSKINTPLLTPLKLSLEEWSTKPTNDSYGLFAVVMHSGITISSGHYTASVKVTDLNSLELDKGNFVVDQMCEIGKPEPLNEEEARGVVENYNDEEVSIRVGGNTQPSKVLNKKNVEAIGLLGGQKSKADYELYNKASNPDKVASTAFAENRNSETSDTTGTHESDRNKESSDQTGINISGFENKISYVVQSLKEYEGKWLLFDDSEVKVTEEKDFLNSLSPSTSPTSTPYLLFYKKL
smiles,measurement,value
CC(=O)c1c(O)c(C)c(O)c(Cc2c(O)c3c(c(C(=O)/C=C/c4ccccc4)c2O)OC(C)(C)C=C3)c1O,Potency,41.8 µM (active)
